Source: ChEMBL document CHEMBL3988442, “University of Dundee, Small-Polar-MMV Screening Library” (2021)
Where “and” joins values, the source holds several entries; their conditions need not be identical. Identical values can stand only once. For part of these data: Results with a measured potency or affinity are listed apart.

Tests used:
Parameters in all cases: scale not given: direction of the effect not stated beside the values
[1] = target: Protein translocase subunit SecA (Escherichia coli (strain K12)) (UniProt P10408); test: Assay to Identify E. coli SecA ATPase Inhibitors; type: functional; settings: 30 µM
[2] = target: T1, Ubiquitin-activating enzyme e1, putative (Leishmania donovani (strain BPK282A1)) (UniProt E9BSI1); test: Leishmania donovani Ubiquitin Activating Enzyme (LdE1); type: functional; settings: 30 µM
T1 sequence (whole entry): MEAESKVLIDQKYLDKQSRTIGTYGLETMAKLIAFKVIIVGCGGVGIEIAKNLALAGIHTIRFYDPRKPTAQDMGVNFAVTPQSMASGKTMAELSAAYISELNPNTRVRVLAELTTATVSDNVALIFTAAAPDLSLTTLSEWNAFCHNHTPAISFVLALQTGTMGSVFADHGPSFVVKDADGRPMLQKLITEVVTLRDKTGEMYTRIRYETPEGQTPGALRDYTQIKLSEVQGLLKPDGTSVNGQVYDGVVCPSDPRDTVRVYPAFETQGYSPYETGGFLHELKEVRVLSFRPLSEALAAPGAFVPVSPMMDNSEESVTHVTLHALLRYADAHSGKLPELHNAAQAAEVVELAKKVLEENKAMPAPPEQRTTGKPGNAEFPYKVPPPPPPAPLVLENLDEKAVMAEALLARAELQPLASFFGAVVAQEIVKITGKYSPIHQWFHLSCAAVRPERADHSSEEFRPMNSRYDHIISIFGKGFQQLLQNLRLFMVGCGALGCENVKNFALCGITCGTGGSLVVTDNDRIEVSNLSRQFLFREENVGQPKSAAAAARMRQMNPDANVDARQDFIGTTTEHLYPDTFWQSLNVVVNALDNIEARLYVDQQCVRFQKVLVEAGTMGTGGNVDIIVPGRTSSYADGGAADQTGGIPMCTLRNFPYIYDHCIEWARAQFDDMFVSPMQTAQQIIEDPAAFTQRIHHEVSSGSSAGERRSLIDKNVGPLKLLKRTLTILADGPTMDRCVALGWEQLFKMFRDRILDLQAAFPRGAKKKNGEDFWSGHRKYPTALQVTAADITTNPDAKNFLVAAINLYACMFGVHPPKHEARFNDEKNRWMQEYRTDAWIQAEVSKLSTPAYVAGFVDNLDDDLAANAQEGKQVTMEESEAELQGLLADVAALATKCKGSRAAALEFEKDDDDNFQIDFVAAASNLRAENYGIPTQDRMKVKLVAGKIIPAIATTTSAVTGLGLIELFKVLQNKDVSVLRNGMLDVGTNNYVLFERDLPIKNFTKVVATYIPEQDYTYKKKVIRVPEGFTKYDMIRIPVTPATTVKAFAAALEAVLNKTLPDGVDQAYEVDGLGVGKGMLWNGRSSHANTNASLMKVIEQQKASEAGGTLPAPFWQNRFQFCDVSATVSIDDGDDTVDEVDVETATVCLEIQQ

[3] = target: AMP-activated protein kinase, AMPK (Homo sapiens) (UniProt P54646+O43741+P54619+Q9UGJ0+Q9Y478+Q13131+Q9UGI9); test: AMP-dependent Kinase enzyme assay. An in vitro enzyme assay that detects ADP turnover that is directly proportional to AMPK activity. This uses naive AMPK that is activated during the assay with MK-8722; type: functional; settings: 30 µM
[4] = target: Sialic acid-binding Ig-like lectin 9 (Homo sapiens) (UniProt Q9Y336); test: Hs-Siglec9 ALPHAscreen SOP 20170721; settings: 10 µM
Trypanosoma cruzi = test: Trypanosoma cruzi phosphomannomutase and mannose-1-phosphate guanylyltransferase assay; type: functional; settings: 10 µM
[5] = target: T2, Arginase-2, mitochondrial (Homo sapiens) (UniProt P78540); test: in vitro enzyme assay to detect the production of urea directly proportional to the activity of Arginase II; type: functional; note: in the data most compounds retested in dose-response had high values
T2 sequence (whole entry): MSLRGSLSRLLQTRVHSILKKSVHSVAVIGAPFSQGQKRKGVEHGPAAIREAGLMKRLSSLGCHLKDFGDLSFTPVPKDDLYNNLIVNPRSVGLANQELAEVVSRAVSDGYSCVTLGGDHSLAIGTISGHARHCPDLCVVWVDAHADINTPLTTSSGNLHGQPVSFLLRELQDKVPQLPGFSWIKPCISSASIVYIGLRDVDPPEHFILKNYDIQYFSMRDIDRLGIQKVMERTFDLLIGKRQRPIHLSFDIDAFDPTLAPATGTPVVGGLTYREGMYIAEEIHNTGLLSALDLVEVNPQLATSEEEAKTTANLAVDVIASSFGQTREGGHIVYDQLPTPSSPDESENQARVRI

[6] = target: T3, Proteasome subunit beta (Trypanosoma cruzi) (UniProt O96673); test: Trypanosoma cruzi proteasome chymotrypsin-like activity (TcProtChymo) assay.; note: in the data most compounds retested in dose-response had high values; type: functional; settings: 9.37 µM
T3 sequence (whole entry): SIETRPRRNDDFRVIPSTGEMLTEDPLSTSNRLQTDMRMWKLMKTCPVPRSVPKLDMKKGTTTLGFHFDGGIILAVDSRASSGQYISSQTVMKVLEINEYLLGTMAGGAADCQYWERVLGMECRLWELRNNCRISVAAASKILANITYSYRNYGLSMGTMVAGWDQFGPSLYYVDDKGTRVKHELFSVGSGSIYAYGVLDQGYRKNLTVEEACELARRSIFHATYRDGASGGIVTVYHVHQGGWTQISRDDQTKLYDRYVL

Homo sapiens = species on record: Homo sapiens; test: To identify inhibition of the IFN signalling (Jak-Stat) pathway via expression of an eGFP reporter gene under the control of an IFN-stimulated response element (ISRE) containing MxA promoter.; type: functional; settings: 30 µM
[7] = target: T4, Tyrosyl-tRNA synthetase, putative (Trypanosoma cruzi (strain CL Brener)) (UniProt Q4DSP6); test: Trypanosoma cruzi tyrosyl tRNA synthetase (TcYRS) _High Tyrosine SOP; type: functional; settings: 30 µM; note: in the data most compounds retested in dose-response had high values
T4 sequence (whole entry): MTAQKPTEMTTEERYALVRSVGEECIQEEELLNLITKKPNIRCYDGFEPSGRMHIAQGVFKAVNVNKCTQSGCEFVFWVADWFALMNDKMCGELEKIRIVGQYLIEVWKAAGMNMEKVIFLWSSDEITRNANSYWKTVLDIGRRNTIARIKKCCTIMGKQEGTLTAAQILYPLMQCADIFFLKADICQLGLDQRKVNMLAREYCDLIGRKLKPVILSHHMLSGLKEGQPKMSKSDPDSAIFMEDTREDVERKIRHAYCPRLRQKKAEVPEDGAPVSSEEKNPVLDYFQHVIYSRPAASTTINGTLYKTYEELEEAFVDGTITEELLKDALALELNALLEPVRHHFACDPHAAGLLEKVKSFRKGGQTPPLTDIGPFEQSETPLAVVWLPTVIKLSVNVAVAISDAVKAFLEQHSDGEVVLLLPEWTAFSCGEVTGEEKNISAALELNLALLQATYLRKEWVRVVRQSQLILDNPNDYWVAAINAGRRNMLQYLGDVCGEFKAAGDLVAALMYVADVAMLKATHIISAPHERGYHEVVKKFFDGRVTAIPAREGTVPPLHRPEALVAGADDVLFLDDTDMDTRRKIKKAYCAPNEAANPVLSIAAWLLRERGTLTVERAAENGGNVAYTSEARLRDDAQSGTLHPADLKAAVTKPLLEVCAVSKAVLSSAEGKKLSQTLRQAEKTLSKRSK

[8] = target: T4, Tyrosyl-tRNA synthetase, putative (Trypanosoma cruzi (strain CL Brener)); test: Trypanosoma cruzi tyrosyl tRNA synthetase (TcYRS) SOP; type: functional; settings: 30 µM
[9] = target: Chromo domain-containing protein 1 (Saccharomyces cerevisiae (strain ATCC 204508 / S288c) (Baker's yeast)) (UniProt P32657); test: ScCHD-1 Enzyme Inhibition Assay; type: functional; settings: 30 µM; note: in the data most compounds retested in dose-response had high values
N/A = test: Trypanosoma cruzi proteasome luciferase counter-screen; type: functional; settings: 9.37 µM

Sequence of Chromo domain-containing protein 1 (Saccharomyces cerevisiae (strain ATCC 204508 / S288c) (Baker's yeast)) (P32657 whole entry, the tested form may be a part): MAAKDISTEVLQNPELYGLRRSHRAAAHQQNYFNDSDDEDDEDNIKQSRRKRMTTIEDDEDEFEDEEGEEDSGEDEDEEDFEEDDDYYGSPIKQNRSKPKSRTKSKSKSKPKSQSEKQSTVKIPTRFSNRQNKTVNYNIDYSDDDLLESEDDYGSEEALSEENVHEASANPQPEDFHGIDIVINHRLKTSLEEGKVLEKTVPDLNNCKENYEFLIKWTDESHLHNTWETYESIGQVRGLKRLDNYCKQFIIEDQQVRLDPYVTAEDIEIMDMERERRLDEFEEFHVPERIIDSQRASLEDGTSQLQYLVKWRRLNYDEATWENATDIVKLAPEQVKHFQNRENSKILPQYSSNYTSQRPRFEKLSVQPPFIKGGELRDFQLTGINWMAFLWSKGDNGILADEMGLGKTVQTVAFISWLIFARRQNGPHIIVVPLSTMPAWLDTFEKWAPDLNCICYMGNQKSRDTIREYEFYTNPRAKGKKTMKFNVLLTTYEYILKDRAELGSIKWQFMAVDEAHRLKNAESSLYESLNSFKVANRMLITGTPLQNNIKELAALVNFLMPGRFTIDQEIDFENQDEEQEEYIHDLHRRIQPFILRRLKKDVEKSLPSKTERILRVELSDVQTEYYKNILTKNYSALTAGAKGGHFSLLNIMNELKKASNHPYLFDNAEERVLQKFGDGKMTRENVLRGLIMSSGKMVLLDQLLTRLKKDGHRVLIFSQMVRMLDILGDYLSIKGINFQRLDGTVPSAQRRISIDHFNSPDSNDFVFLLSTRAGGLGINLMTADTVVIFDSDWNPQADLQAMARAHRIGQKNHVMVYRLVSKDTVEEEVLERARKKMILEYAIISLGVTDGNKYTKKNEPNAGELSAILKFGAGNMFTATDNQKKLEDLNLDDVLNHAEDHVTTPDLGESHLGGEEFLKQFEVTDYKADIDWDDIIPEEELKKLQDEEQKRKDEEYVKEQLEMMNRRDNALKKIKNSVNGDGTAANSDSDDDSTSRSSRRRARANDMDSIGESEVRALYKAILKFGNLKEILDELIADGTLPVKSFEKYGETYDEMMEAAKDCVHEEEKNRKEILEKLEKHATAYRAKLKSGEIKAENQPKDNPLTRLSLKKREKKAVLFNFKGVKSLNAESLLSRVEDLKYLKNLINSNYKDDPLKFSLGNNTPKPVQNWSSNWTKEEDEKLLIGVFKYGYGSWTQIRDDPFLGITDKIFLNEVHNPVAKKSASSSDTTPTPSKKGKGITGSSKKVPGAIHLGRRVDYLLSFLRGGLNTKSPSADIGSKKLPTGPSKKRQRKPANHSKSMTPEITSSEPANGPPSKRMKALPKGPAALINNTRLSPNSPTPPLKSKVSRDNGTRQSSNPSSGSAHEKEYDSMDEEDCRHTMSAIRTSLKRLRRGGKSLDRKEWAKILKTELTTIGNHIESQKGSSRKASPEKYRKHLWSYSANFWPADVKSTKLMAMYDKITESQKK
Sequence of Sialic acid-binding Ig-like lectin 9 (Homo sapiens) (Q9Y336 whole entry): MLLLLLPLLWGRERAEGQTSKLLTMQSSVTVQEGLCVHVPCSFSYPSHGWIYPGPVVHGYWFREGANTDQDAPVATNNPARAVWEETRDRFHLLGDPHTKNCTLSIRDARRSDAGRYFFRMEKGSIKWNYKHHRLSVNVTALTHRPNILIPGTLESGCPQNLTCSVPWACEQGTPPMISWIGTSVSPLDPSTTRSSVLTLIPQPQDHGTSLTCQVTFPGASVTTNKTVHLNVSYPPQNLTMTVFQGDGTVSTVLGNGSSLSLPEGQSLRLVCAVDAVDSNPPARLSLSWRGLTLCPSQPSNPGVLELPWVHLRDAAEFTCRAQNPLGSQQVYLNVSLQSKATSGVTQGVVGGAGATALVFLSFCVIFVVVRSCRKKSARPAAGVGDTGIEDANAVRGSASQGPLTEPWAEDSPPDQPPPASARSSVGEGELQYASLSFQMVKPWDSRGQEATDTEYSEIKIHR
Sequence of Protein translocase subunit SecA (Escherichia coli (strain K12)) (P10408 whole entry): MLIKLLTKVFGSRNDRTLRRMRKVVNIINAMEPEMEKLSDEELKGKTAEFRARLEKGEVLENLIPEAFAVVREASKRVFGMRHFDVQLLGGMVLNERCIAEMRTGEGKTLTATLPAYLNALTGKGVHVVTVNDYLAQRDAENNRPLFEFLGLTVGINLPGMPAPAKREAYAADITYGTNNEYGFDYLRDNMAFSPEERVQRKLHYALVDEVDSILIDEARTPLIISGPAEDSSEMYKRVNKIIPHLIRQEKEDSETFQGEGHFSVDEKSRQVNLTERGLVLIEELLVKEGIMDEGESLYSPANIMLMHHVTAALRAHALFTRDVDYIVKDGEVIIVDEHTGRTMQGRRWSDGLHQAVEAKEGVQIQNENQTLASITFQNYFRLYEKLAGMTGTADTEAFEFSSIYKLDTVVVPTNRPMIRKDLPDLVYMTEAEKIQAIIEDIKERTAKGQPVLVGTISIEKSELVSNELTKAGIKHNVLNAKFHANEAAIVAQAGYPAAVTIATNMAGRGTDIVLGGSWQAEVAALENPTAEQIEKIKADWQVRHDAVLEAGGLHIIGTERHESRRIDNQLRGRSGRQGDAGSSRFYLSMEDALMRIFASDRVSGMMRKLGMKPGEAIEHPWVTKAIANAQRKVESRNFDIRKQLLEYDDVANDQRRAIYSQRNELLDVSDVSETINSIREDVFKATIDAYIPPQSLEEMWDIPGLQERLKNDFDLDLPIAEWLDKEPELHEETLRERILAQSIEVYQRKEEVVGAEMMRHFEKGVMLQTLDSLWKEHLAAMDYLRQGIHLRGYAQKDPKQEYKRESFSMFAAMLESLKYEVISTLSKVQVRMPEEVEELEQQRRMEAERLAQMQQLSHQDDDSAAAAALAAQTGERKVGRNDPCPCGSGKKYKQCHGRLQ

SMILES	Percent Effect [1] [%]	Percent Effect [2] [%]	Percent Effect [3] [%]	Percent Effect [4] [%]	Percent Effect (Trypanosoma cruzi) [%]	Percent Effect ([5]; 30 µM) [%]	Percent Effect ([5]; 33.3 µM) [%]	Percent Effect [6]	Percent Effect (Homo sapiens) [%]	Percent Effect [7] [%]	Percent Effect [8] [%]	Percent Effect [9] [%]	Percent Effect (N/A)
COc1cc(C(=O)N(CCC#N)Cc2ccccn2)cc(OC)c1C	-4.24	-2.67	-4.3	14.4	7.89	2.7	-1.04	0.523%	6.76	-0.546	3.7	-3.63	–
CC(=O)NC(C)CC(=O)NCc1cccnc1Oc1ccccc1C (stereo not given)	-2.11	9.72	-0.172	-2.33	-1.26	1.62	6.18	11.6%	-9.66	8.42	12.8	-3.08	–
CN(C)CCCNC(=O)c1cc(Br)c2c(c1)OCCO2	-3.75	5.33	-4	10	3.6	-0.54	18.2	6.28%	-10	4.92	18.5	-7.32	–
COc1ccc(C2SC(C)=Nc3c2c(=O)[nH]n3C2CCCCC2)cc1O (stereo not given)	1.71	17.3	0.637	-1.4	0.786	-3.78	-25.2	15.3%	39.9	43.4	48.7	-12.8	–
CC(C)c1n[nH]c(C(=O)Nc2cc[nH]n2)c1Br	-6.13	5.06	24.9	3.44	-4.25	–	-3.8	74% and 65.8% and 74.1%	24.7	-0.493	1.27	-0.338	41.2% and 40.1%
COc1ccccc1Oc1ncccc1CNC(=O)[C@@H](C)NC(C)=O	-1.21	-4.17	-4.59	-7.34	-3.98	4.87	2.21	-0.526%	2.14	2.1	-2.56	2.74	–
Cc1cc(C)n(C2CN(Cc3noc(-c4ccccc4)n3)C2)n1	-4.45	-7.79	3.83	3.24	-6.39	5.95	-5.52	14.3%	5.29	3.23	1.24	-0.0991	–
Cc1ccc([C@@H]2CN(S(=O)(=O)c3cccs3)C[C@H]2N(C)C)cc1	-5.74	2.7	-3.82	22.9	2.25	-0.54	-0.744	0.944%	22.4	3.23	13.6	-3.75	–
CN(Cc1cccnc1)C1CC2(CCN(c3ccccn3)CC2)C1	-2.7	13.3	11	-6.68	-5.12	3.78	-1.17	3.26%	27.4	7.45	16.7	-5.79	–
Cc1ccccc1-c1cncc(C2CCN(C(=O)CN(C)C)CC2)n1	-4.06	6.76	14.4	-6.59	-4.74	-1.62	-8.59	9.83%	19.1	0	1.3	-14.4	–
O=c1[nH]c2c(c(=O)n1C1CCCCC1)CCC2Nc1ccccc1 (stereo not given)	-1.62	-4	-24.6	-0.297	0.393	-11.3	1.58	9.8%	11.8	-1.06	0	0.309	–
c1cc(OCc2ccc3c(c2)OCO3)ccc1CNC1CC1	7.84	0	0.713	-11.4	-6.91	–	-18.9	97.3% and 98.3% and 97.4%	14.4	-2.13	0	38.5	85.2% and 85%
Cc1cc(NC(=O)N2CCN(c3nc(C)c(C)s3)CC2)no1	-4.08	-2.7	8.59	-1.24	-4.3	3.78	0.833	12.8%	-8.43	5.94	8.54	-0.744	–
Cc1cc(C(=O)N2CCC3(CCCN(CC4CC4)C3=O)C2)c(C)n1C (stereo not given)	-5.53	5.48	-5.43	6.36	0.794	–	-4.39	49.3% and 56.6% and 47.8%	10.3	20.8	28.4	-1.72	11% and 8.3%
c1ccc2sc(N3CCOC(Cn4cccn4)C3)nc2c1 (stereo not given)	-6.09	13.5	-6.61	25.1	4.25	–	-6.41	38.1% and 31.4% and 25.9%	17.4	8.37	25.9	-17.7	10.8% and 13.7%
